Shown are actives, neighbours in structure and some others; about 2.2% of the full set was active somewhere.
BaF3 parental: parental Ba/F3 cell viability inhibition, counter-screen for JAK2V617F inhibitor project, murine pro-B, CellTiter-Glo luminescence | CellTiter-Glo ATP luminescence | inhibition, % at 5.6 µM | hit rate 1.1% among 220,000 | AID 1486, 2009;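 active = inhibition above a per-campaign cutoff, the mean inhibition of all tested compounds plus 3 SD, cut at about 27% in these data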;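 also: 0% = DMSO wells and 100% = JAK Inhibitor I control wells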
KLF5 inh: KLF5 expression inhibitors, primary screen, DLD-1 cells, luminescence; DLD-1 KLF5 promoter-luciferase reporter; inhibition, % at 5 µM; hit rate 0.23% among 290,000; AID 1700, 2009;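 active = inhibition above a per-plate limit of that plate's mean compound inhibition plus 3 SD, cut at about 60% in these data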;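 also: 0% = DMSO wells and 100% = LY294002 at 200 µM; higher means less KLF5 promoter-driven luciferase light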
Ba/F3 V617F tox: reduced viability of JAK2V617F-dependent Ba/F3 cells, primary screen, JAK2V617F inhibitor project, cell-based, Ba/F3 EpoR-JAK2V617F, luminescence; ATP luminescence; inhibition, % at 5.6 µM; hit rate 1.1% among 220,000; AID 1446, 2008;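 active = inhibition above the campaign mean plus 3 SD over all tested compounds, cut at about 24% in these data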;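 also: cytokine-independent growth of Ba/F3 cells driven by EpoR plus mutant JAK2; 0% = DMSO-treated cells and 100% = JAK inhibitor I control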
APP 5UTR inh: inhibitors of APP translation via 5'UTR reporter, primary screen, APP 5'UTR luciferase, SH-SY5Y cells; SH-SY5Y APP 5'UTR-luciferase reporter, luminescence; inhibition, % at 2 µM; hit rate 0.82% among 190,000;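 active = inhibition above a set limit, derived from the sample mean plus 3 SD, cut at about 45% in these data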
aSyn 5UTR inh: MLPCN primary screen, SNCA 5' untranslated region. inhibition, % (tested at 7.5 µM). alpha-synuclein 5'UTR reporter, inhibitor activity. AID 1813, 2009. hit rate 0.82% among 300,000; in the data active = inhibition above about 60%;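 also: H4 neuroglioblastoma cells stably carrying SNCA 5'UTR luciferase fusion; 0% = DMSO wells and 100% = positive control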
IEC-6 cytotox: cytotoxicity in IEC-6 intestinal epithelial cells, primary screen, cytotoxicity control for KLF5 inhibitor project, cell-based, luminescence. IEC-6 cytotoxicity, luminescence viability. inhibition, % at 5 µM. hit rate 0.78% among 290,000; in the data active = inhibition above about 22%;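 also: 0% = plate median of test compound wells and 100% = cytotoxic reference compound wells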
The depositor's hits bear a star; . = not tested or not shown.

SMILES | BaF3 parental | KLF5 inh | Ba/F3 V617F tox | APP 5UTR inh | aSyn 5UTR inh | IEC-6 cytotox
COc1cc(OC)c(-c2cc(C(=O)O)ccc2OC)c(OC)c1 | 5.3 | 5.5 | -0.7 | 0.9 | 3.1 | 10.5
COc1ccc(-c2cc3nc[nH]c(=O)c3s2)cc1 | 4.0 | -37.1 | 0.8 | -29.1 | -31.5 | -0.1
Cc1ccc(NS(=O)(=O)c2ccc(OCC(=O)NCc3ccco3)cc2)cc1 | 0.2 | -23.2 | -4.1 | 6.8 | 8.5 | 1.0
N/C(=N\OC(=O)c1ccc(=O)n(Cc2ccccc2)c1)c1ccccn1 | 9.8 | -49.2 | 0.5 | -1.8 | -29.3 | -1.2
COc1ccc(COc2cc(-c3cccc(OC)c3)nc3ccc(NC(=O)c4ccc(C)cc4)cc23)cc1 | 11.0 | 23.9 | 4.8 | 8.5 | 2.1 | 7.7
COc1cccc(/C=N/Nc2ccc(S(=O)(=O)O)cc2)c1O | 2.9 | -1.6 | -3.6 | -14.4 | -2.9 | -0.5
COc1ccc(N2CC(C(=O)NCCC3=CCCCC3)CC2=O)cc1 (configuration not stated) | 1.0 | -12.6 | -1.2 | 3.5 | -0.4 | -0.1
COc1ccc(CNc2nc3ccccc3n2CCN2CCCCC2)cc1 | -0.5 | -25.7 | 0.0 | -28.9 | -22.0 | 8.0
CCCCN(CC)Cc1c(O)ccc2c(-c3ccccc3)cc(=O)oc12 | 29.0* | -1.6 | 21.7 | . | 24.6 | 2.7
CCCOc1ccccc1C1CC(=O)NC(C)=C1C(=O)OCC(C)C (configuration not stated) | 3.6 | -15.1 | 1.8 | -11.2 | 15.8 | 2.8
CC[N+]1=C(C)C(C)(C)c2cc(C)ccc21 | 72.2* | -78.6 | 64.5* | 6.1 | -6.9 | 12.9
Cc1ccc(-n2c(N)c(C(=O)Nc3c(C)n(C)n(-c4ccccc4)c3=O)c3nc4ccccc4nc32)cc1C | 1.6 | -7.9 | -1.8 | -6.7 | 74.0* | 9.6
O=S(=O)(NCC1CCCO1)c1cc(Cl)ccc1Cl (configuration not stated) | 2.9 | -44.6 | -4.8 | -23.6 | 16.4 | -3.9
COc1cccc(N2CCN(c3ncnc4c3cnn4-c3ccc(C)cc3C)CC2)c1 | 4.2 | -5.2 | -2.5 | -11.6 | -26.4 | -7.0
O=C1/C(=C/c2cccnc2)CCC/C1=C\c1cccnc1 | -5.9 | -3.1 | -3.0 | 94.9* | . | 2.8
CCOC(=O)CC(=O)N/N=C/c1c(N)n(C)c(=O)n(C)c1=O | 4.0 | -8.8 | -0.7 | -3.4 | 4.2 | -2.5
O=C(Nc1ccccc1Sc1ccccc1)C1CCCO1 (configuration not stated) | 2.0 | -4.8 | -1.6 | 48.7* | 15.4 | -1.7
CC1CCCN(C(=O)C(C)Sc2nc(-c3ccccc3)cc(C(F)(F)F)n2)C1 (configuration not stated) | 6.6 | 7.3 | 5.9 | . | 27.5 | 4.3
Cc1ccc(NC(=O)C(C)SCc2ccccc2)cc1 (configuration not stated) | . | -26.9 | . | . | -87.3 | -2.3
O=C1C(Cl)=C(Nc2ccc3cn[nH]c3c2)C(=O)c2ccccc21 | 107.0* | -27.9 | 98.2* | . | 100.2* | 100.8*
CC(C)(C)c1ccc(C(=O)NC(CC(=O)O)c2ccc(OC3CCCC3)cc2)cc1 (configuration not stated) | . | -34.5 | . | . | 2.9 | 1.4
Fc1ccc(-c2nc3ccccc3[nH]2)cc1 | 63.0* | -117.2 | 2.5 | -102.6 | -95.7 | 4.5
CCN(c1ccc(C)cc1C)S(=O)(=O)c1nnc(NC(=O)C(C)C)s1 | . | -15.6 | . | . | 15.3 | 7.9
Cc1ccc(Nc2nc(-c3cccnc3)nc3ccccc23)cc1 | 29.8* | -0.2 | 49.2* | . | -94.7 | 19.0
CCC(=O)Nc1ccc(NC(=O)c2ccco2)cc1 | 1.4 | -116.9 | -2.4 | -39.6 | -136.0 | -0.4
SMILES | BaF3 parental | KLF5 inh | Ba/F3 V617F tox | APP 5UTR inh | aSyn 5UTR inh | IEC-6 cytotox
O=C(CCCCCNc1nc(=S)[nH]c2ccccc12)NCc1ccccc1Cl | 1.6 | -5.8 | 0.1 | 4.5 | 1.1 | 0.0
CCOC(=O)CN1C2=NCCCN2c2ccccc21 | -0.3 | -27.8 | -1.7 | 8.2 | -10.4 | -0.7
CCSc1nccc(-c2nn(-c3ccc(C)cc3)ccc2=O)n1 | 37.7* | 6.7 | 31.4* | . | 21.4 | 17.4
Cc1cc(C)c2cc(C#N)c(N3CCCN(C(=S)NCCCN(C)C)CC3)nc2c1 | . | -15.4 | . | . | 95.7* | 12.1
O=C(O)c1ccc2cc(-c3ccccc3)[nH]c2c1 | . | . | . | . | 65.7* | .
CCOC(=O)Cc1ccc(NC(=O)c2ccc([N+](=O)[O-])cc2)cc1 | 33.4* | -18.5 | -2.3 | -2.8 | -14.3 | 3.5
CC[n+]1c(/C=C2/C=C(C)CC(C)(C)C2)sc2ccc(OC)cc21 | 59.3* | -26.2 | 63.9* | 0.3 | -11.4 | -8.3
O=C(c1ccc(Cl)cc1)c1cc([N+](=O)[O-])ccc1N1CCOCC1 | 74.2* | -20.2 | 72.5* | 92.9* | 117.6* | 3.5
N#CC(c1ccc(Cl)cc1)c1cccc(Cl)n1 (configuration not stated) | 48.1* | -7.3 | -2.7 | 27.6 | 6.3 | -2.6
CC(=O)Nc1ccc(Nc2nc(C)c([N+](=O)[O-])c(N(C)c3ccccc3)n2)cc1 | 0.1 | -14.7 | -4.9 | . | 85.6* | 6.0
c1ccc(-c2cn3c4c(sc3n2)CCCC4)cc1 | 4.4 | -134.2 | 4.9 | -87.8 | 116.8* | 15.4
O=C(O)c1cccc(NC(=S)NC(=O)c2ccncc2)c1 | 2.1 | -10.9 | 3.5 | 59.7* | -6.7 | 2.2
CCN(CC)CCCNC(=O)c1cn(CC)c2ccc(S(=O)(=O)N3CCc4ccccc4C3)cc2c1=O | 9.6 | 10.6 | 0.1 | 10.2 | -5.5 | -9.8
Nn1c(Nc2ccccc2)nc2sc3c(c2c1=O)CCC3 | -1.1 | -35.8 | -3.6 | -33.5 | -60.9 | 22.5*
CN(C)NC1=CC(=[N+]2CCCC2)CC(C)(C)C1 | 2.9 | -21.9 | 0.5 | -19.6 | -23.2 | 8.4
O=C(OCc1cnc(Cl)s1)c1ccccc1Cl | 8.0 | -23.7 | 0.9 | -7.7 | -19.4 | -15.0
O=c1[nH]c(CSc2cccc[n+]2[O-])nc2ccccc12 | 1.8 | 15.5 | -4.7 | . | -7.0 | 9.8
CC1CCC(C(C)C)C(OC(=O)COC(=O)c2cccn2C)C1 (configuration not stated) | 2.7 | -13.7 | -1.3 | 1.2 | -0.5 | -1.8
CC(=O)Nc1ccc(Nc2nc(-c3c(C)nc4ccccn34)cs2)cc1 | . | . | . | . | 86.6* | .
CCCCCCOc1ccc(/C(N)=N/O)cc1 | 36.8* | -99.9 | 27.0* | -78.2 | -173.1 | 0.4
CCN1CCN(Cc2ccc(NC(=O)c3ccc(C)c(/C=C/c4cnc(Nc5cc(N6CCNCC6)nc(C)n5)cn4)c3)cc2C(F)(F)F)CC1 | . | -7.3 | . | . | 110.2* | .
COC(=O)C(CC(=O)c1ccc(C)cc1)n1cccn1 (configuration not stated) | . | -28.3 | . | . | 7.6 | -2.6
Cc1ccc(S(=O)(=O)N2c3ccccc3OCC2c2ccccc2)cc1 (configuration not stated) | 6.0 | -17.6 | -1.9 | -13.9 | -1.9 | 2.2
O=C(c1ccc(Cl)cc1)C(Cn1cncn1)C(Sc1ccccc1)c1ccccc1 (configuration not stated) | 1.9 | -27.6 | -4.6 | 50.8* | 9.6 | -2.2
O=C(O)CCC(=O)NNc1ncnc2ccccc12 | 10.3 | -32.4 | -2.0 | -15.7 | 14.4 | 3.7
Cc1ccc(C(C)C)c(OCc2ccc(C(=O)N/N=C/c3ccc(O)cc3O)cc2)c1 | 5.6 | 47.2 | 3.4 | 74.7* | 95.8* | 10.9
O=C(CCc1ccc(S(=O)(=O)NCCc2ccccc2)cc1)Nc1ccc2c(c1)OCCO2 | 5.4 | -12.5 | -0.5 | 75.1* | 16.6 | 0.1

Screens deposited in PubChem by several laboratories.
